Laboratory results reported in PubChem BioAssay AID651702 (NMMLSC, 2012).
Among all 360,000 compounds or so, about 2,400 (0.67%) were called active. Many of the other results were omitted from the sample, so actives are more common in it than they were. A number with no mark means an inactive call.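 The calls were made as follows: active = inhibition above about 55% (limit read from the data); inconclusive = no clear call, values can overlap the other calls; inactive = the rest.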

test: LAMP-1 surface exposure blockers, TALL-104 cells – cell-based, flow cytometry, MLPCN library, primary screen (AID 651702); conditions: TALL-104 LAMP-1 surface exposure, at 10 µM, stronger effect = higher value, cells stimulated with thapsigargin and PMA

In order of falling inhibition:
1. CC1CCCCC1NC(=O)Cn1c(=O)cnc2ccccc21 (configuration not stated)  25.2%
2. COc1ccc(-c2oc3ncn(Cc4ccco4)c(=N)c3c2-c2ccc(OC)cc2)cc1  24.9%
3. OC(COc1ccc(CN2CCSCC2)cc1)CN1CCCCC1 (configuration not stated)  19.9%
4. CCCCC(CC)CNCc1cccn1CCN1CCOCC1 (configuration not stated)  19.8%
5. COc1ccc(NC(=O)C(c2ccncc2)n2c(=O)c(-c3cc4ccccc4[nH]3)nc3ccccc32)cc1 (configuration not stated)  19.8%
6. O=C(COC(=O)/C=C/c1cccc(Cl)c1)NCc1cccs1  18.2%
7. CCc1cc(C(=O)N(CC)CC(=O)Nc2c(F)cccc2F)sc1C  18.1%
8. CN(c1ccccc1)S(=O)(=O)c1ccc(NC(=O)COc2ccccc2)cc1  16.3%
9. CCOC(=O)[C@]12CCCC=C1N(CCC1=CCCCC1)C(=O)[C@H](CC(=O)NCCCCc1ccccc1)C2  11.5%
10. CCOc1cc(CN2CCCC(CO)(Cc3ccc(F)cc3F)C2)ccc1OC (configuration not stated)  11.4%
11. COc1ccc(CCNC(=O)CN(c2ccccc2)S(C)(=O)=O)cc1  10.8%
12. Cc1cc(C)cc(NC(=O)NC2CCN(CC(=O)Nc3cccc(Cl)c3C)CC2)c1  9.3%
13. COc1cccc(CN(C)CC(=O)Nc2ccccc2C(=O)Nc2ccccc2)c1  8.4%
14. Cc1oc(-c2cccc(Cl)c2)[n+]([O-])c1C  8%
15. Cc1nc2ccc(C(=O)N(C)CC3CCCN(CCc4ccc(Cl)cc4)C3)cc2[nH]1 (configuration not stated)  6.7%
16. Cc1ccccc1CSCCNC(=O)c1ccc(N(C)S(=O)(=O)c2ccccc2)cc1  6.2%
17. Cc1ccccc1NC(=S)N(CCCN1CCOCC1)Cc1cccs1  5.8%
18. Cc1nc(-c2ccc(Cl)cc2)sc1C1(C)CC(c2ccccc2F)=NO1 (configuration not stated)  5.5%
19. COc1ccccc1C(=O)NCCC(=O)NN1C(=O)NC2(CCCCC2)C1=O  4%
20. O=C(O)C(F)(F)C(NCc1ccccc1)c1ccccc1 (configuration not stated)  2.5%
21. Cc1cccc(-c2ncc(CN3CCC(CO)(CCCc4ccccc4)CC3)cn2)c1  2.3%
22. O=C(NCc1cccc(C(F)(F)F)c1)c1ccc2sc(COCCO)nc2c1  2.2%
23. COc1ccccc1NS(=O)(=O)c1ccc(C(=O)N2CCN(c3ccccc3O)CC2)cc1  2.1%
24. CC1(C2CC2)NC(=O)N(CC(=O)N2CCN(c3ccccc3F)CC2)C1=O (configuration not stated)  2%
25. Cc1ccc2nc(COc3ccc(N(C)S(=O)(=O)c4ccccc4)cc3)cc(=O)n2c1  2%
26. Cc1cccc(OCC(O)Cn2c(=N)n(CCN3CCOCC3)c3ccccc32)c1 (configuration not stated)  1.7%
27. O=c1cc(CO)oc(C(Nc2cccc(C(F)(F)F)c2)c2ccccn2)c1O (configuration not stated)  1.7%
28. CCOC(=O)N1CCC(Nc2c(NCCN3CCN(c4cccc(Cl)c4)CC3)c(=O)c2=O)CC1  1.5%
29. CCOc1cnc(-c2c(-c3ccccc3Cl)noc2C)o1  1.2%
30. Cc1nc(C(=O)Nc2ccc(Cl)cc2)sc1C1(C)CC(c2ccccc2)=NO1 (configuration not stated)  1.2%
31. CN(C)c1ccc(N/C=C/C(=O)C(F)(F)F)cc1  0.5%
32. CC(C(=O)NCC1CCCCC1)N(C)Cc1cccc(Cl)c1 (configuration not stated)  0.2%
33. CC(C)(C)c1cc2cccnc2n1Cc1ccccc1  0%
34. NNC(=O)C1CC(O)CN1S(=O)(=O)c1ccc(Cl)cc1 (configuration not stated)  -0.1%
35. COc1cccc(NC(=O)CSc2nccn(-c3ccc4c(c3)OCCO4)c2=O)c1  -0.2%
36. CCc1ccccc1N(CC(=O)NCCSCc1ccco1)S(C)(=O)=O  -0.4%
37. Cc1ccc(NC(=O)CN2CCCCC2)c2c1CC(C)(C)O2  -0.4%
38. CN(c1ccccc1)S(=O)(=O)c1ccc(C(=O)NCc2cccnc2)cc1  -0.5%
39. O=C(Cc1ccc(-n2c(=O)[nH]c3ccccc3c2=O)cc1)N1CCN(c2cccc(Cl)c2)CC1  -0.7%
40. CC[C@@H]1CC2=C(C(=O)OC(C)(C)O2)[C@@H](CC)O1  -0.8%
41. COc1ccc(S(=O)(=O)N(C)C[C@@H]2Oc3ccc(NS(=O)(=O)c4cn(C)cn4)cc3C(=O)N([C@@H](C)CO)C[C@@H]2C)cc1  -0.8%
42. Cc1ccccc1C(OCC(O)CN1CCCCC1CCO)c1ccccc1 (configuration not stated)  -0.9%
43. CC(C)Cc1nnc(NC(=O)CN2C(=O)NC3(CCCCC3)C2=O)s1  -0.9%
44. C/C=C/c1ccc(OCC(O)CN2CCCCCCC2)c(OC)c1 (configuration not stated)  -1%
45. CCOC(=O)N1CCN(c2cc(C)c([N+](=O)[O-])cc2F)CC1  -1%
46. C(=C\c1ccccc1)/CSc1nnc(-c2cccnc2)n1Cc1ccco1  -1%
47. C#CCN1C(=O)C(O)(CC(=O)c2cc(OC)ccc2OC)c2ccccc21 (configuration not stated)  -1.2%
48. COc1cc(NC(=O)COC(=O)c2cc(S(=O)(=O)N3CCOCC3)ccc2F)cc(OC)c1  -1.4%
49. O=C(Nc1ccccc1)c1ccccc1Br  -1.5%
50. CCc1cccc(C)c1NC(=S)N(CCCN1CCN(C)CC1)Cc1cccs1  -1.6%
51. COc1cccc(Nc2ncccc2C(=O)O)c1  -1.7%
52. CCCCN1C(=O)/C(=C(/C#N)C(N)=O)c2ccccc21  -1.7%
53. COc1ccc([C@H]2CC(=O)C=C(c3ccc(OC(F)(F)F)cc3)C2)cc1OC  -1.8%
54. Cc1cccc(NC(=O)c2cccc(C(=O)Nc3cccc(C)c3C)n2)c1C  -1.9%
55. CCc1ccc(C2N3CC4([N+](=O)[O-])CN2CC([N+](=O)[O-])(C3)C4(C)C)cc1 (configuration not stated)  -2%
56. COc1ccc(CCNC(=O)COC(=O)c2cc(=O)c3ccccc3o2)cc1  -2.7%
57. O=S(=O)(Nc1ccc2ccccc2c1)N1CCCCC1  -2.7%
58. Cc1cccc(C(=O)NNC(=O)CSc2nnc(C(C)C)n2C)c1  -2.9%
59. CC(C)(O)C#Cc1ccc(CN2CCC(CO)(CCc3ccccc3)CC2)cc1  -3%
60. COc1ccc(-c2c(C#Cc3ccccc3)c3ccccc3n2C)cc1  -3.3%
61. COc1cccc(CN(C)CC(=O)NCc2ccccc2Cl)c1OC  -3.5%
62. Cc1cc(=O)cc(C)[nH]1  -3.9%
63. CC(Oc1ccccc1)C(=O)Nc1c2c(nn1-c1ccccc1)CS(=O)C2 (configuration not stated)  -4%
64. O=C(Cn1nnc(-c2ccc(CN3CCOCC3)cc2)n1)NC1CCCCC1  -4.2%
65. COCCNC(=O)C(c1ccc(O)cc1)N(C(=O)CCC(=O)Nc1nccs1)c1ccc(C)cc1 (configuration not stated)  -4.4%
66. Cc1ccccc1CSc1nnc(CCCCCNC(=O)OC(C)(C)C)o1  -4.6%
67. Cc1cc(C)cc(N(CC(=O)NCCSCc2ccco2)S(C)(=O)=O)c1  -4.7%
68. COc1ccc(NC(=O)C2=CC(c3ccc(OC)c(OC)c3)=NS(=O)(=O)N2C)cc1  -5.8%
69. O=S(=O)(Nc1ccc(OC(F)(F)F)cc1)c1cccc2nonc12  -6.5%
70. CC(C)CCN1NC2(CCC(C)CC2)NC1=S (configuration not stated)  -6.9%
71. O=C(COC(=O)c1ccccc1SCC(=O)N1CCCC1)Nc1ccccc1OC(F)F  -7.8%
72. O=C(c1n[nH]c2c1CCC2)N1CCCC(Nc2cccc(F)c2)C1 (configuration not stated)  -7.9%
73. CC(=O)OCC(=O)C1(O)CCC2C3CC(C)C4=CC(=O)CCC4(C)C3C(O)CC21C (configuration not stated)  -8.4%
74. Cc1cc(C)n(CCNC(=O)CC2C(=O)NCCN2Cc2ccc(C)o2)n1 (configuration not stated)  -10.6%
75. CCOC(=O)[C@H]1[C@H]2COc3cc(OC)ccc3[C@@H]2N2C(=O)N(c3ccc(Br)cc3)C(=O)[C@@]12C  -15.5%

For `O=C(Nc1ccccc1)c1cccnc1Nc1ccccc1`, the inhibition was 99.9% (active).
In the case of `COc1cccc(CN(C)CC(O)COC(c2ccccc2)c2ccccc2C)c1` (configuration not stated), the inhibition is reported as 60.5% (active).
In the case of `COc1ccc(CCNCc2c(-c3ccccc3)n(C)c3ccccc23)cc1`, the inhibition is reported as 90.8% (active).
For `Cc1c(CN2CCC(CO)(CCOc3ccccc3)CC2)[nH]c2ccc(Cl)cc12`, the inhibition was 64.1% (active).
For `Cc1oc(-c2ccccc2Cl)[n+]([O-])c1C`, the inhibition was 58.5% (active).
With `CS(=O)(=O)N(Cc1ccc(Cl)cc1)c1ccc(C(=O)NCCSCc2ccco2)cc1` the inhibition was 95.2% (active).
In the case of `COc1cccc(COc2ccc(N(C)S(=O)(=O)c3ccccc3)cc2)c1`, the inhibition is reported as 72% (active).
For `Cc1ccc(NC(=S)N(CCCN2CCCC2)Cc2cccn2Cc2ccc(Cl)cc2)cc1`, the inhibition was 75.2% (active).
In the case of `Oc1ccc2ccccc2c1N=Nc1nccs1`, the inhibition is reported as 61.9% (active).
In the case of `O=S(=O)(Nc1ccc(O)c2ccccc12)c1ccc(OC(F)(F)F)cc1`, the inhibition is reported as 60.2% (active).
For `COc1ccc2c(c1)C(=C(C#N)C#N)C(=O)N2CCc1ccccc1`, the inhibition was 97.9% (active).
In the case of `OC(CN=c1sc2ccccc2n1CC(O)COc1ccccc1)COc1ccccc1` (configuration not stated), the inhibition is reported as 91.1% (active).
In the case of `CN(c1ccccc1)S(=O)(=O)c1ccc(C(=O)NCCc2ccccc2)cc1`, the inhibition is reported as 70.8% (active).
For `O=C(Cc1csc(Nc2nc(=S)[nH]c3ccccc23)n1)NCCCN1CCN(c2cccc(Cl)c2)CC1`, the inhibition was 56.9% (active).
For `Cc1nc(-c2ccc(Cl)cc2)sc1C1(C)CC(c2ccc(Br)cc2)=NO1` (configuration not stated), the inhibition was 56.1% (active).
With `COc1cccc(CN(C)CC2CCCN(CCc3ccc(Cl)cc3)C2)c1OC` (configuration not stated) the inhibition was 75.1% (active).
With `N=c1c2c(-c3ccccc3)c(-c3ccccc3)oc2ncn1Cc1ccco1` the inhibition was 59.7% (active).
